Entries with a potency or affinity are not part of this list.

In the assay the test system is Klebsiella pneumoniae. Conditions: Concentration 20 uM; ASSAY_TEST Inhibition of Bacterial Growth; detection method Absorption (OD600); MEDIA CAMHB; plate type 384well; NBS; CORNING #3640; time 18 hr.
On to `CC(C)NCC(O)c1ccc(NS(C)(=O)=O)cc1.Cl` (stereo not drawn) [SOTALOL HYDROCHLORIDE], for which the Inhibition – broadly, the change of the read-out against control, counted positive when it falls – was -0.96%. As for `COCCCC/C(=N\OCCN)c1ccc(C(F)(F)F)cc1.O=C(O)/C=C\C(=O)O` [FLUVOXAMINE MALEATE], the figure is 6.46%. The figure for `CCC(=O)O[C@]1(C(=O)SCF)[C@H](C)C[C@H]2[C@@H]3C[C@H](F)C4=CC(=O)C=C[C@]4(C)[C@@]3(F)[C@@H](O)C[C@@]21C` [FLUTICASONE PROPIONATE] is 6.12%; for `OCCN1C[C@H](O)[C@@H](O)[C@H](O)[C@H]1CO` [MIGLITOL] it is 11.67%; for `Cn1ccnc1S` [METHIMAZOLE] it is 12.71%. As for `CN(C)CCOC(C)(c1ccccc1)c1ccccn1.O=C(O)CCC(=O)O` (stereo not drawn) [DOXYLAMINE SUCCINATE], the figure is 9.97%. As for `Nc1nc(O)c2ncn(CCC(CO)CO)c2n1` [PENCICLOVIR], the Inhibition is 17.55%. The figure for `CCN(CC)CC(=O)Nc1c(C)cccc1C` [LIDOCAINE] is 14.92%.

The record behind these values is ChEMBL document CHEMBL4513141, “CO-ADD screening of NIH (USA) - Clinical Collection” (2021).
